In the supplement of paper PMC11001985:
A number with no mark means an inactive call.

compound: C#CCNC(=O)CCSSCCC(=O)NCCc1ccc(C=O)c(C=O)c1; test: lysine labeling ratio R10:1 (500 µM / 50 µM probe), SILAC-ABPP in living cells; higher = lower intrinsic lysine reactivity toward the probe, active = 2 or less; conditions: HeLa; probe concentrations 500 vs 50 µM
Experimental: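 Living HeLa cells (SILAC light/heavy) in PBS at room temperature were labeled with 50 µM versus 500 µM of the lysine-reactive, reductant-cleavable probe OPA-S-S-alkyne (SILAC labeling time not stated). Probe-modified peptides were CuAAC-biotinylated, captured on neutravidin and eluted with DTT/IAA, then quantified by LC-MS/MS. R = median peptide ratio per lysine (500/50 µM), combined over 3 forward and 3 reverse SILAC replicates. Ratios are capped at 20; R < 2 = hyper-reactive.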

Sequence of UniProt P48960 (P48960 whole entry): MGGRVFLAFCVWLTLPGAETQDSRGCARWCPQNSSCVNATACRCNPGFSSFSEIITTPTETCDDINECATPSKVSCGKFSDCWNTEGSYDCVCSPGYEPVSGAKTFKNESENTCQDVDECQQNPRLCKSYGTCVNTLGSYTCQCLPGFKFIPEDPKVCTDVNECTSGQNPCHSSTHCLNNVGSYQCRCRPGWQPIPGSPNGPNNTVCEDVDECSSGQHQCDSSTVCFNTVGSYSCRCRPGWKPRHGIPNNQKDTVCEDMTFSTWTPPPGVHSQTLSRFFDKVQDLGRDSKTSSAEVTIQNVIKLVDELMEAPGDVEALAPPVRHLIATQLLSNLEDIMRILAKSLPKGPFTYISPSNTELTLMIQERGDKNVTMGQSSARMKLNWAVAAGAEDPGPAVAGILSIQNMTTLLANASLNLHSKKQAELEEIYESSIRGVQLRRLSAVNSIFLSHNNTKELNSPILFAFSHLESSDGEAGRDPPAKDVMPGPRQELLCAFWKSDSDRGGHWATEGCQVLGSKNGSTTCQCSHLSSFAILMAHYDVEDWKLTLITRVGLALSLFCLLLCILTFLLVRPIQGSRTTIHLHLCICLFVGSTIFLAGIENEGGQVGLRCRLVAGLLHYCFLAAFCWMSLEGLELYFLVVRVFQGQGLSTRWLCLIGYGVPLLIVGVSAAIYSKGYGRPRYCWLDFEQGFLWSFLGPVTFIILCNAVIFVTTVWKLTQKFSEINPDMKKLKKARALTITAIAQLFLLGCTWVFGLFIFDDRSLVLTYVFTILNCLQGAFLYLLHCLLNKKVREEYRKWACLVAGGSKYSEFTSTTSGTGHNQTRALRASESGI
Sequence of UniProt P25445 (P25445 whole entry): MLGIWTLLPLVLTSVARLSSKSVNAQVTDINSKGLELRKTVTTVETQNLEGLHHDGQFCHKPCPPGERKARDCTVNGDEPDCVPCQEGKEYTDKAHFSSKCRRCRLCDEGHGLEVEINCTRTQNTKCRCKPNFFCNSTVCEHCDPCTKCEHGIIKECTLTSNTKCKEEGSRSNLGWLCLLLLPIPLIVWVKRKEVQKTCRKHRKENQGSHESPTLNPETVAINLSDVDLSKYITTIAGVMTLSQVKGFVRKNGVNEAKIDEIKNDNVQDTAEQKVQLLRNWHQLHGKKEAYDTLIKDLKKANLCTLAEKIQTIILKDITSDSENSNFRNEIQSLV
Sequence of UniProt P50990 (P50990 whole entry): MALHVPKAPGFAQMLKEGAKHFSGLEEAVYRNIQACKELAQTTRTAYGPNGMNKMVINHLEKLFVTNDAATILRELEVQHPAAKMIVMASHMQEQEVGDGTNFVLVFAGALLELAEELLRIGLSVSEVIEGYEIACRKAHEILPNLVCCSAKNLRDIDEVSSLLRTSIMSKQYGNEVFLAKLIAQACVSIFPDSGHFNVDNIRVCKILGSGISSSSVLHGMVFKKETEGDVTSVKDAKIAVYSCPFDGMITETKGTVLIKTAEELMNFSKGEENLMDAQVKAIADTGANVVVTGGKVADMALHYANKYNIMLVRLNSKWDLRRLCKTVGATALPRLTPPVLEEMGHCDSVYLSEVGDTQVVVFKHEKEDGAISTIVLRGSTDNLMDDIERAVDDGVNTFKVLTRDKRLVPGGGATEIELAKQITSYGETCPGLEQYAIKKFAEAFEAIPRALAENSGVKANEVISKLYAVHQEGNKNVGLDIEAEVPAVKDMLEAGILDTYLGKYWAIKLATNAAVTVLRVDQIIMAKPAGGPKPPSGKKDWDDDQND
Sequence of UniProt P08174 (P08174 whole entry): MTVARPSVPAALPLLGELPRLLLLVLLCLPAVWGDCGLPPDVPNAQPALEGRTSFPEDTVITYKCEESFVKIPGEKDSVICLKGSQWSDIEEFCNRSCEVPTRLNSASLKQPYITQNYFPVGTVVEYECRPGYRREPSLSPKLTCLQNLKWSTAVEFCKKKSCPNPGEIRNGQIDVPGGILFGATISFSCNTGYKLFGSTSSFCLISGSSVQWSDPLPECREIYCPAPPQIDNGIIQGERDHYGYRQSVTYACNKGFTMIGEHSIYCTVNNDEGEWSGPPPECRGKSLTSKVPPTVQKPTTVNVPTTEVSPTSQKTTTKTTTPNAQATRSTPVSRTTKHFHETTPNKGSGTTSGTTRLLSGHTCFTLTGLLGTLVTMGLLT
Sequence of UniProt Q9Y2W1 (Q9Y2W1 whole entry): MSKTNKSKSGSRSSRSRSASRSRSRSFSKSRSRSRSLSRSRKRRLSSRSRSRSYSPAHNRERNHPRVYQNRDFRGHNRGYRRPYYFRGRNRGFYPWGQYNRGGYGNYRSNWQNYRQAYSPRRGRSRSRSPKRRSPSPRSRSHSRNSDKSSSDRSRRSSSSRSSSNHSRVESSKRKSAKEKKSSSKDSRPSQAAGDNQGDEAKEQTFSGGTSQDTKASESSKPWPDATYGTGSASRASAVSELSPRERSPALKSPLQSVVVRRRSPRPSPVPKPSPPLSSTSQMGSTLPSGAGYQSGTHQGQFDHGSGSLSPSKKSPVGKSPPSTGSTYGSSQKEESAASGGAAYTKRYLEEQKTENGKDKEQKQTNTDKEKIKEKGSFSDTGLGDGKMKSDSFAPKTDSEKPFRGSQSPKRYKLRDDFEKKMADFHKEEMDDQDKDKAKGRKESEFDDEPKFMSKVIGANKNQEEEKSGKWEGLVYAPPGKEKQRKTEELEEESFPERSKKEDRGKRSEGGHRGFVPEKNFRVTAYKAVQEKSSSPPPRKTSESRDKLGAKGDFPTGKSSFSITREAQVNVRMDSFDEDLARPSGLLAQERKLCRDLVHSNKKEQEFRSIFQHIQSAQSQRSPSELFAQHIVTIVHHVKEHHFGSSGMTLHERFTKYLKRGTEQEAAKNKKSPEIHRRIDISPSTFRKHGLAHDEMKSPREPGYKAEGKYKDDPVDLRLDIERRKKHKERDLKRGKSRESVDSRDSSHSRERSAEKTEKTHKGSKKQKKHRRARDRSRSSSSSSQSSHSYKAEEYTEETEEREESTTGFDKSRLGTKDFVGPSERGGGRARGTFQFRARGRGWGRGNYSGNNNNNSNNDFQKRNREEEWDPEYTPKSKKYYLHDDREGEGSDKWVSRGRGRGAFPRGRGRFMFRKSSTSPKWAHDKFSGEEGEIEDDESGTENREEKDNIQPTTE
Sequence of UniProt P21589 (P21589 whole entry): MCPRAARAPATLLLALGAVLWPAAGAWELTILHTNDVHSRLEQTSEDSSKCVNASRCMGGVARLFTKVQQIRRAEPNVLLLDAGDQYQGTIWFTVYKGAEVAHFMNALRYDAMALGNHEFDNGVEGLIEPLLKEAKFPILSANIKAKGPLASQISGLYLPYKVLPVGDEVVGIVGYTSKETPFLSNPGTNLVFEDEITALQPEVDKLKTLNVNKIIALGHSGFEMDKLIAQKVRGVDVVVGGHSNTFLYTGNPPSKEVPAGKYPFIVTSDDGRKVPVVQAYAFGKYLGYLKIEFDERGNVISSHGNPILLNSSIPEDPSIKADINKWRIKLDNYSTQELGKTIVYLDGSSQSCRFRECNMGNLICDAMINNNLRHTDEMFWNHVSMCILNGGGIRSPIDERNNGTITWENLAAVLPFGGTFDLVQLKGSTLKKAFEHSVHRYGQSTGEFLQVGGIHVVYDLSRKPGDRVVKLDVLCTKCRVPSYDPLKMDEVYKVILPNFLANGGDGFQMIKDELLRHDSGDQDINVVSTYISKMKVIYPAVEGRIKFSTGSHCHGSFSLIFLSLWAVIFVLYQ
Sequence of UniProt P26599 (P26599 whole entry): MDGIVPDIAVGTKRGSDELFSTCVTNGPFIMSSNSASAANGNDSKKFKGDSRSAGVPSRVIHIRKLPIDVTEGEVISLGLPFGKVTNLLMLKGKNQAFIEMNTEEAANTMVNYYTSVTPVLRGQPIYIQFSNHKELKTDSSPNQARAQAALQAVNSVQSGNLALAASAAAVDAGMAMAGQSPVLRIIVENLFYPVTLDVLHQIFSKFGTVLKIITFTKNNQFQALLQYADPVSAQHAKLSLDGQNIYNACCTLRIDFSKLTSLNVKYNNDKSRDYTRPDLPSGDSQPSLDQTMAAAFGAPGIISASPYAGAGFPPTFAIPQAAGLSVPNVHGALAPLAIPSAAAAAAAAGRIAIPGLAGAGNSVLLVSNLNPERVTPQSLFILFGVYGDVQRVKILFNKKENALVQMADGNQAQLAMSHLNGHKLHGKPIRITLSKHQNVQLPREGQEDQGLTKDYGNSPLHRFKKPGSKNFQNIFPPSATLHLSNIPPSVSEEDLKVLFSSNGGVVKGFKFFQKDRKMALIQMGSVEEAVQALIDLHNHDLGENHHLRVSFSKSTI
Sequence of UniProt P31689 (P31689 whole entry): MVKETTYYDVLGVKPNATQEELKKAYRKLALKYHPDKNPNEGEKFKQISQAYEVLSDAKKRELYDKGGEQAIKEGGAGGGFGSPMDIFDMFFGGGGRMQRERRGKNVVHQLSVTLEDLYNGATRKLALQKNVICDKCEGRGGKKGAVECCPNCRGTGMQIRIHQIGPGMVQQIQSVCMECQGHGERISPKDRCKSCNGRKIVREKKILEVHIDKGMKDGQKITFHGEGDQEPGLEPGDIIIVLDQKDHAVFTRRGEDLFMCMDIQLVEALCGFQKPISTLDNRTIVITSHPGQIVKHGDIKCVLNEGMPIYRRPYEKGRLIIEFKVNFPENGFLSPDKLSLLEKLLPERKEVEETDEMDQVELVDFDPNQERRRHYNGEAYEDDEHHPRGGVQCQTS
Sequence of UniProt P80303 (P80303 whole entry): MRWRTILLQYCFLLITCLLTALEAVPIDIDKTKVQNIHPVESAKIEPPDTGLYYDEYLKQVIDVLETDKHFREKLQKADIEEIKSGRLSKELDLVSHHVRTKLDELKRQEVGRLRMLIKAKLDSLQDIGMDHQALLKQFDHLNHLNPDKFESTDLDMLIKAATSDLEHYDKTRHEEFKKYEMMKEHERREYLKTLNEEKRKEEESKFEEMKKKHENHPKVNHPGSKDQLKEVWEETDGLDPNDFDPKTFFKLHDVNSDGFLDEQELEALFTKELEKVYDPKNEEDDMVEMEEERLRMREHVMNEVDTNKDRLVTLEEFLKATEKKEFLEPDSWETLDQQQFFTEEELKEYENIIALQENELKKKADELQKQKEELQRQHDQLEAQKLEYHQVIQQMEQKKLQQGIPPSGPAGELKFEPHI

| Target | lysine labeling ratio R10:1 |
| --- | --- |
| TFRC (lysine site: K161) (UniProt P02786) | 6.73 |
| CS (lysine site: K76) (UniProt O75390) | 5.03 |
| UniProt Q14574 (lysine site: K662) | 1.83 (active) |
| CD97 (lysine site: K422) (UniProt P48960) | 2.07 |
| LTF (lysine site: K476) (UniProt P02788) | 0.862 (active) |
| UniProt Q8WXI7 (lysine site: K13402) | 5.02 |
| UniProt P05787 (lysine site: K295) | 11.9 |
| KIRREL (lysine site: K113) (UniProt Q96J84) | 2.15 |
| THRAP3 (lysine site: K519) (UniProt Q9Y2W1) | 3.8 |
| FOLR1 (lysine site: K136) (UniProt P15328) | 7.36 |
| CD97 (lysine site: K499) (UniProt P48960) | 3.84 |
| FRAS1 (lysine site: K1628) (UniProt Q86XX4) | 3.34 |
| UniProt Q32P28 (lysine site: K363) | 4.24 |
| ACIN1 (lysine site: K81) (UniProt Q9UKV3) | 3.67 |
| NUCB2 (lysine site: K171) (UniProt P80303) | 2.34 |
| CD55 (lysine site: K161) (UniProt P08174) | 0.828 (active) |
| SERBP1 (lysine site: K72) (UniProt Q8NC51) | 1.17 (active) |
| CDCP1 (lysine site: K592) (UniProt Q9H5V8) | 3.49 |
| DNAJA1 (lysine site: K136) (UniProt P31689) | 1.69 (active) |
| PAICS (lysine site: K247) (UniProt P22234) | 1.41 (active) |

| Target | lysine labeling ratio R10:1 |
| --- | --- |
| UniProt Q15149 (lysine site: K1996) | 3.69 |
| PTPRF (lysine site: K204) (UniProt P10586) | 4.93 |
| XRCC5 (lysine site: K648) (UniProt P13010) | 1.9 (active) |
| UniProt P21589 (lysine site: K433) | 3.8 |
| S100A10 (lysine site: K28) (UniProt P60903) | 5.79 |
| PTPRB (lysine site: K718) (UniProt P23467) | 1.5 (active) |
| DSG2 (lysine site: K67) (UniProt Q14126) | 3.97 |
| FAS (lysine site: K100) (UniProt P25445) | 1.44 (active) |
| UniProt Q15149 (lysine site: K1886) | 1.49 (active) |
| CCT8 (lysine site: K326) (UniProt P50990) | 3.67 |
| UniProt O60245 (lysine site: K484) | 1.3 (active) |
| ACTR3 (lysine site: K348) (UniProt P61158) | 1.4 (active) |
| SURF4 (lysine site: K22) (UniProt O15260) | 3.81 |
| UniProt P05186 (lysine site: K346) | 0.557 (active) |
| HSPA8 (lysine site: K159) (UniProt P11142) | 5.07 |
| ITGA6 (lysine site: K586) (UniProt P23229) | 12.8 |
| UniProt P68366 (lysine site: K112) | 2.82 |
| MCAM (lysine site: K286) (UniProt P43121) | 2.67 |
| CELSR2 (lysine site: K2176) (UniProt Q9HCU4) | 4.05 |
| PTBP1 (lysine site: K271) (UniProt P26599) | 2.72 |
